“And” between values parts separate entries of the source, which are not always exact repeats. Equal entries are not always repeated. Inconclusive results are not listed. Values without a mark were called inactive. The source made the active and inactive calls. Calls follow the shape of the dose curve; as a rule, active = well fitted cell-killing curve with a large enough effect in the repeat runs; inconclusive = weak or mixed curves, or effect the other way; inactive = flat fitted curve, though single readings scatter.
Experiment: qHTS assay to identify small molecule antagonists of the androgen receptor (AR) signaling pathway using the MDA cell line - cell viability counter screen (AID 743041; also: nearly all actives have a fitted effect of over 45% in size)
Conditions: MDA-kb2 viability, CellTiter-Fluor, 16 h, cells co-treated with R1881 androgen agonist; series mostly up to 70.3 µM; viability change, negative = cytotoxic: at the top concentration
Excerpt: National Center for Advancing Translational Sciences [NCATS]
NIH Chemical Genomics Center [NCGC]
U.S. Environmental Protection Agency [EPA]
National Institutes of Environmental Health Sciences [NIEHS]
National Toxicology Program [NTP]
U.S. Food and Drug Administration [FDA]
Androgen receptor (AR), a nuclear hormone receptor, plays a critical role in AR-dependent prostate cancer and other androgen related diseases. Endocrine disrupting chemicals (EDCs) and their interactions with steroid hormone receptors like AR may cause disruption of normal endocrine function as well as interfere with metabolic homeostasis, reproduction, developmental and behavioral functions. To identify the compounds that inhibit AR signaling, MDA-kb2 AR-luc cell line (from ATCC, deposited by Wilson et al.) was used to screen the Tox21 10K compound library. MDA-kb2 AR-luc cell line is human breast carcinoma cell line that was stably transfected with a luciferase reporter gene under control of the MMTV promoter containing response elements for both androgen receptor (AR) and glucocorticoid receptor (GR). The cytotoxicity of the Tox21 compound library against the MDA-kb2 AR-luc cell line was tested in parallel by measuring the cell viability using CellTiter-Fluor assay (Promega, Madison, WI) in the same wells.
Tox21 Assay Protocol Summary:
MDA-kb2 AR-luc cells were dispensed at 3,000 cells/4 uL/well of culture medium into white wall/solid-bottom 1536-well plates using a Multidrop Combi (ThermoFisher Scientific, Waltham, MA) dispenser. After the assay plates were incubated at a 37C and 0% CO2 for 5 hr, 23 nL of compounds dissolved in DMSO, positive controls or DMSO only was transferred to the assay plate by a Pintool station (Kalypsys, San Diego, CA), followed by addition of 1 uL of agonist (R1881) in culture medium using a Bioraptr Flying Reagent Dispenser (FRD) workstation (Beckman Coulter, Indianapolis, IN, USA). The plates were incubated at a 37C and 0% CO2 for 16 h. After 15.5 h incubation, 1uL of CellTiter-Fluor reagent (Promega) was added using a Bioraptr FRD to each plate for measuring cytotoxicity. The fluorescence intensity was quantified on a ViewLux plate reader (PerkinElmer, Shelton, CT) following 30 min incubation at 37C and 0% CO2.
% is scaled to controls: 0 for no effect and ±100 for the full control effect; potency is read from the fitted curve at half-maximal effect.

SMILES	Potency	viability change, negative = cytotoxic
CC[C@H]1CN2CCc3cc(OC)c(OC)cc3[C@@H]2C[C@@H]1C[C@H]1NCCc2cc(OC)c(OC)cc21	6.88 µM (active)	–
C=CS(=O)(=O)O	inactive	–
O=C(Cl)c1cccc(C(=O)Cl)c1	inactive	–
CC(C)(C)c1ccccc1	–	6.26%
Nc1cc(S(=O)(=O)O)cc2cc(S(=O)(=O)O)cc(O)c12	–	-19.1%
CC(C)(C)NC(=O)[C@@H]1CN(Cc2cccnc2)CCN1C[C@@H](O)C[C@@H](Cc1ccccc1)C(=O)N[C@H]1c2ccccc2C[C@H]1O	–	-2.65%
CCN(CC)C(=S)SSC(=S)N(CC)CC	376 nM (active) and 243 nM (active) and 222 nM (active)	–
COC(=O)/C=C/c1ccccc1	–	12.8%
Oc1ccc(Cl)cc1Cc1cc(Cl)ccc1O	–	-20.1%
CC1=C(C=O)C(C)(C)CC=C1	–	1.98% [at 95 µM]
CC(C)C(=O)c1c(C(C)C)nn2ccccc12	–	5.22%
O=S(=O)(O)c1ccc2nc(-c3ccccc3)[nH]c2c1	inactive	–
Cc1scc2c1N(C(=O)CN1CCN(C)CC1)c1ccccc1NC2=O	–	3.94%
O=C(O)c1cn(-c2ccc(F)cc2)c2cc(N3CCNCC3)c(F)cc2c1=O	–	0.445%
CCN(CC)CCOc1ccc(/C(=C(\Cl)c2ccccc2)c2ccccc2)cc1	–	-1.32%
c1ccc2cc3c(ccc4ccccc43)cc2c1	inactive	–
c1cc(C(c2ccc(OCC3CO3)cc2)C(c2ccc(OCC3CO3)cc2)c2ccc(OCC3CO3)cc2)ccc1OCC1CO1 (stereo not given)	inactive	–
Cc1occc(=O)c1OC(=O)C(C)C	–	3.78%
COC(c1ccccc1)(c1ccccc1)[C@H](Oc1nc(C)cc(C)n1)C(=O)O	–	8.44%
C=C(C)C(=O)O	inactive	–

SMILES	Potency	viability change, negative = cytotoxic
NC(N)=Nc1nc(CSCC/C(N)=N/S(N)(=O)=O)cs1	inactive	–
CCn1c2ccccc2c2cc(N)ccc21	inactive	–
NC(=Nc1ccccc1)Nc1ccccc1	–	-16%
CCOc1ccccc1C(N)=O	inactive	–
CC(C)CCCCCCc1ccc(O)cc1	inactive	–
O	inactive	–
NCCCCCC(=O)O	–	1.16% [at 32.5 µM]
C=C(C)C1CC=C(C)C(OC(C)=O)C1 (stereo not given)	inactive	–
NC12CC3CC(CC(C3)C1)C2	–	-1.9%
O=C(O)CP(=O)(O)O	–	-0.393%
CN1C(=O)c2ccc([N+](=O)[O-])cc2C1=O	–	-1.03%
CCc1ccc(C(c2ccc(CC)cc2)C(Cl)Cl)cc1	inactive	–
COc1ccc(Cc2cnc(N)nc2N)cc1OC	–	6.25%
Cc1ccc(S(=O)(=O)Oc2ccc(N=Nc3ccc(-c4ccc(N=Nc5c(O)ccc6cc(S(=O)(=O)O)cc(S(=O)(=O)O)c56)c(C)c4)cc3C)cc2)cc1	54.7 µM (active) and 35.5 µM (active)	–
CCCCCCC(O)CCCCCCCCCCC(=O)O (stereo not given)	inactive	–
CCCNC(C)C(=O)Nc1ccccc1C (stereo not given)	–	-1.41%
COC(=O)c1cccc(C(=O)OC)c1	–	3.07%
NC(N)=NC(=O)Cc1c(Cl)cccc1Cl	–	5.66%
O=C(Oc1ccccc1)c1ccccc1O	inactive	–
O=C(O)c1cccc(C(=O)O)c1	inactive	–
